Assay outcomes from PubChem.
A selection: hits, their analogues and other compounds. The true share with any hit is near 8%.
HT1080 IDH1KD tx = toxicity to HT-1080 IDH1 knockdown cells (counter line); Potency, µM (titrated, usually from 46.1 µM), for the others: at the top dose activity, negative = toxicity, hits mostly cytotoxic; actives 2% (n = 360,000); HT-1080 IDH1 knockdown viability, ATP luminescence, 48 h;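 further: 0% = DMSO wells and -100% = cell-free medium wells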
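After a 2 h attachment period, IDH1KD HT-1080 cells took pin-transferred compound for 48 h at 37 °C; ATP-based luminescence after 10 min room-temperature reagent incubation reported viability.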
MCF10A rereplic = induces DNA re-replication in MCF 10a normal breast cells. MCF 10A DNA re-replication, Hoechst nuclear intensity, 48 h. Potency, µM (highest dose often 46.1 µM), for inactives: at the top dose activity, positive = re-replication, most hits filed as activators. actives 2.9% (n = 350,000). AID 624296; further: % of control where 0% means no effect; nearly all actives have a fitted effect of over 50% in size
KB-3-1 tox = KB-3-1 parental cell cytotoxicity; actives 1.4% (n = 400,000); KB-3-1 viability, CellTiter-Glo ATP luminescence, 72 h; AID 1347075; Potency, µM (series often up to 46.1 µM), usual class: cytotoxic; further: on the % scale 0 is the no-effect control and ±100 the full control effect; nearly all actives have a fitted effect of over 60% in size
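KB-3-1 parental drug-naive adenocarcinoma cells in DMEM/10% FBS, incubated 72 h at 37 C with pin-transferred compounds across a concentration series. Viability by CellTiter-Glo luminescence; concentration-response curves fitted after normalization.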
HT1080NT lethal = kills 2HG-producing HT-1080-NT fibrosarcoma cells. HT-1080-NT fibrosarcoma viability, CellTiter-Glo ATP luminescence, 48 h. Potency, µM (top dose mostly 46.1 µM), for inactives: top-dose activity, negative = less viability, most hits filed as cytotoxic. actives 1.6% (n = 360,000);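 further: NT is the 2HG producing partner of a matched IDH1 knockdown line; 0% = DMSO-treated cells and -100% = media-only wells without cells; nearly all actives have a fitted effect of over 55% in size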
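HT-1080-NT fibrosarcoma cells (2HG-overproducing), 750 cells/well in RPMI with 5% FBS, dosed after 2 h and incubated 48 h at 37C. CellTiter-Glo luminescence normalized to DMSO and no-cell wells; concentration-response curves fitted and classed.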
SW480 rerep = DNA re-replication induction in SW480 cells | Potency, µM (series often up to 46.1 µM), inactives show at the top dose re-replication activation, usual class: activators | actives 1.8% (n = 340,000) | SW480 DNA re-replication, Hoechst DNA content imaging, 48 h | AID 624297; further: % of control where 0% means no effect; nearly all actives have a fitted effect of over 55% in size
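DNA re-replication was detected as more nuclei of elevated Hoechst intensity after 48 hr exposure to compound (23 nL pinned per well of 250 cells).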
KB-V1 cytotox = kills drug-selected multidrug resistant KB-V1 cells; KB-V1 MDR cells viability, CellTiter-Glo, 72 h; Potency, µM (series often up to 46.1 µM), hits mostly cytotoxic; actives 3.4% (n = 400,000); further: on the % scale 0 is the no-effect control and ±100 the full control effect; nearly all actives have a fitted effect of over 60% in size
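In this primary screen, KB-V1 cells overexpressing P-gp are incubated with library compounds (lowest to highest concentration) for 72 h at 37 degrees C before a luminescent ATP viability read.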
* hit, by the source's call. The call rests on the fitted dose curve; in most records, active means well fitted curve in the direction sought with a large enough effect; inconclusive means small, poorly fitted or top-dose-only effect, or another doubt; inactive means no such curve, though single readings can be large; an effect the other way counts as inactive or inconclusive. Potency means the concentration at half of the fitted maximal effect.

`S=C(Nc1ccccc1)N1CCn2c1nc1ccccc12` gave HT1080 IDH1KD tx inconclusive, MCF10A rereplic -9.6%, KB-3-1 tox inactive, HT1080NT lethal 1.41µM*, SW480 rerep inconclusive and KB-V1 cytotox inactive.
`CCn1ccc2cc(S(=O)(=O)N3CCC(C(=O)NCc4ccc(F)cc4)CC3)ccc21` gave KB-3-1 tox inactive and KB-V1 cytotox inactive.
For O=C1Nc2ccccc2/C1=C\C(=O)c1ccccc1 the results were HT1080 IDH1KD tx inconclusive, MCF10A rereplic inconclusive, KB-3-1 tox inactive, HT1080NT lethal 18.4µM*, SW480 rerep inconclusive and KB-V1 cytotox inactive.
For CCOc1cc(C)c(C(C)C)cc1S(=O)(=O)N1CC(C)OC(C)C1 (stereo not given) the results were HT1080 IDH1KD tx -10.3%, MCF10A rereplic 2.2%, KB-3-1 tox inactive, HT1080NT lethal -0.8%, SW480 rerep 11.6% and KB-V1 cytotox inconclusive.
`COc1ccc(C(=O)N2CCCC2)cc1S(=O)(=O)N1CCOCC1` gave HT1080 IDH1KD tx 4.1%, MCF10A rereplic -0.7%, KB-3-1 tox 23.1µM*, HT1080NT lethal 5.0%, SW480 rerep -0.5% and KB-V1 cytotox inactive.
Cc1cc(C)cc(OCC(=O)Nc2cccc3cccnc23)c1 was read as KB-3-1 tox inactive and KB-V1 cytotox inconclusive.
For Cc1onc(-c2ccccc2)c1-c1nnc(CN2CCN(S(=O)(=O)c3ccccc3F)CC2)o1 the results were HT1080 IDH1KD tx -0.2%, MCF10A rereplic -6.0%, KB-3-1 tox inconclusive, HT1080NT lethal -2.5%, SW480 rerep -6.4% and KB-V1 cytotox 3.26µM*.
For CCN(CC)CCNc1ncnc2c1sc1nc(N3CCOCC3)c3c(c12)CCCC3 the results were HT1080 IDH1KD tx 10.1%, MCF10A rereplic 29.1%, KB-3-1 tox 14.6µM*, HT1080NT lethal 2.4%, SW480 rerep 16.7% and KB-V1 cytotox inconclusive.
`COc1cc(C)c(Cl)cc1S(=O)(=O)n1cnc(C)c1` gave HT1080 IDH1KD tx 0.0%, MCF10A rereplic -3.1%, KB-3-1 tox inactive, HT1080NT lethal 8.0%, SW480 rerep -3.1% and KB-V1 cytotox inactive.
For C/C(=N\NC(=O)c1ccc(C)cc1)c1c(C)[nH]n(-c2ccccc2)c1=O the results were HT1080 IDH1KD tx 14.6µM*, MCF10A rereplic 6.7%, KB-3-1 tox inconclusive, HT1080NT lethal inconclusive, SW480 rerep inconclusive and KB-V1 cytotox inconclusive.
`O=C(CN1CCN(c2cccc(Cl)c2)CC1)NC1CCCc2ccccc21` (stereo not given) gave HT1080 IDH1KD tx -14.3%, MCF10A rereplic 20.6µM*, KB-3-1 tox inactive, HT1080NT lethal inconclusive, SW480 rerep 1.0% and KB-V1 cytotox inactive.
O=C1Cc2c([nH]c3ccc([N+](=O)[O-])cc23)-c2ccccc2N1 was read as HT1080 IDH1KD tx 2.06µM*, MCF10A rereplic inconclusive, KB-3-1 tox 0.82µM*, HT1080NT lethal -9.6%, SW480 rerep inconclusive and KB-V1 cytotox inconclusive.
Cc1cccn2c(=O)c3cc(C(=O)NCCc4ccccc4)c(=N)n(Cc4ccco4)c3nc12 was read as HT1080 IDH1KD tx 5.17µM*, MCF10A rereplic 13µM*, KB-3-1 tox inactive, HT1080NT lethal 6.51µM*, SW480 rerep 6.51µM* and KB-V1 cytotox inconclusive.
`CCC/C(O)=C1\C(=O)CC(C)(C)CC1=Nc1ccc(OC)cc1OC` gave HT1080 IDH1KD tx 7.31µM*, MCF10A rereplic 20.6µM*, KB-3-1 tox inconclusive, HT1080NT lethal inconclusive, SW480 rerep 18.4µM* and KB-V1 cytotox inconclusive.
CCOC(=O)c1[nH]c2ccccc2c1NC(=O)c1cc(OC)c(OC)c(OC)c1 was read as HT1080 IDH1KD tx -12.6%, MCF10A rereplic -2.0%, KB-3-1 tox inactive, HT1080NT lethal 5.2%, SW480 rerep -6.1% and KB-V1 cytotox inactive.
